Data reported in paper PMC4336329 (PLoS ONE, 2015).
About 2,200 (0.71%) of roughly 310,000 compounds showed an effect of 50% or more. Effects have a minus sign here. The sample holds strong results, similar compounds and a random draw of the others, so the mix is not that of the screen.

Target: human ether-à-go-go-related gene (hERG) potassium channel (human, UniProt Q12809)
Assay: primary screen, population patch clamp on CHO cells stably expressing hERG; higher = less effect of the substance

Sequence of human ether-à-go-go-related gene (hERG) potassium channel (Q12809 whole entry, looked up): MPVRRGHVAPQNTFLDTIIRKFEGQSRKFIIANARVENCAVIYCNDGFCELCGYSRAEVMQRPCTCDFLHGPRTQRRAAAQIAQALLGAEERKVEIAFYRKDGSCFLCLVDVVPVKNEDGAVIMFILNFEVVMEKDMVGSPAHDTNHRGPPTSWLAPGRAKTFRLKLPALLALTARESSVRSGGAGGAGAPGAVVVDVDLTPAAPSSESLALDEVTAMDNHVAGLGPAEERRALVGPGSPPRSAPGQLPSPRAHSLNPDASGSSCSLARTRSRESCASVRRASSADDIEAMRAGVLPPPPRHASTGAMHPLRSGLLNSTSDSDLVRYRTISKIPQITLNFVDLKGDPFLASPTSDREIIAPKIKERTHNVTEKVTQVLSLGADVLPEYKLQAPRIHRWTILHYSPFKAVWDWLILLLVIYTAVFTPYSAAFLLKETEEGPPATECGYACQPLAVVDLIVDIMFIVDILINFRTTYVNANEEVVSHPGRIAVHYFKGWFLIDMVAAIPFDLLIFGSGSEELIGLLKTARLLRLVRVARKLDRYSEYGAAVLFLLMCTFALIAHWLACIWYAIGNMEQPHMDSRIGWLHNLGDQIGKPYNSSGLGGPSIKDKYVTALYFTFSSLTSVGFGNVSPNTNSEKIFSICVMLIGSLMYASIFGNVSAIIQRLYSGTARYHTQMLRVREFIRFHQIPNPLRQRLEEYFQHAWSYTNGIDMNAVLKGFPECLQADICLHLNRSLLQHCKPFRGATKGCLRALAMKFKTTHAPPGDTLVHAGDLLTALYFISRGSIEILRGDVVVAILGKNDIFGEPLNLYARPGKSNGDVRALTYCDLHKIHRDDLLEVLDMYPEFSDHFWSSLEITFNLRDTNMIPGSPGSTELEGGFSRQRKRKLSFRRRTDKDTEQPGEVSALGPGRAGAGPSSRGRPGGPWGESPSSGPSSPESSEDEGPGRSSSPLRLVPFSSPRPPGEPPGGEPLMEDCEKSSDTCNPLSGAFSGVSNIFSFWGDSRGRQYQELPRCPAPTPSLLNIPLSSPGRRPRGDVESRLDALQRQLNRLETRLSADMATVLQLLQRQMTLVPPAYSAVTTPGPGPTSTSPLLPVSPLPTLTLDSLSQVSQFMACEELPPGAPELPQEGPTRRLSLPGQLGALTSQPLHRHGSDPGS

| SMILES | hERG current change (%, negative = inhibition) at 1uM |
| --- | --- |
| O=[N+]([O-])c1ccc(NC(=S)N2CCN(c3ccc(F)cc3)CC2)cc1 | 13% |
| COc1ccc(CCN(C(=O)c2ccc(F)cc2)C2=CC3CCC(C2)N3C)cc1OC.Cl (stereo not shown) | -22.6% |
| CS(=O)(=O)N(CC(=O)N1CCN(Cc2ccccc2)CC1)c1cccc([N+](=O)[O-])c1 | -73.1% |
| Cc1cc(C)c(C)c(C(=O)c2ccccc2C(=O)O)c1C | 6.64% |
| Cc1cc2cc3c(=O)[nH]c(=O)[nH]c3nc2cc1C | 12.1% |
| CCn1nc(C)cc1C(=O)Sc1cccc(Cl)c1 | 10.9% |
| Cc1ccccc1-c1nc2ccc(Cl)cc2c(=O)n1O | 15.4% |
| Cn1cc(CN2CCC(C(=O)Nc3cccc(-c4cccc(F)c4)c3)CC2)cn1 | -37.9% |
| CC(/C=N/n1c(-c2ccco2)n[nH]c1=S)=C\c1ccco1 | 13.9% |
| CCCCC(=O)O[C@]1(C(=O)CO)CC[C@H]2[C@@H]3CCC4=CC(=O)CC[C@]4(C)[C@H]3[C@@H](O)C[C@@]21C | 11.4% |
| N=c1c(C(=O)NCC2CCCO2)cc2c(=O)n3ccccc3nc2n1Cc1ccco1 (stereo not shown) | -83.1% |
| O=C1Nc2c(c(=O)[nH]c(=O)n2Cc2ccccc2)C1(NS(=O)(=O)c1ccccc1)C(F)(F)F (stereo not shown) | 14.5% |
| CCOc1ccc2nc(N3CCC(C(=O)N4CCN(c5ncccn5)CC4)CC3)sc2c1 | 4.83% |
| CC[C@H]1CN(C)C[C@@]2(C(=O)OC)Cc3c([nH]c4ccccc34)C(=O)C[C@@H]12 | 10.5% |
| COC(=O)C1=C(C(=O)OC)SC2(S1)C(C(=O)OC)=C(C(=O)OC)SC1=C2c2cc(C)cc(C)c2NC1(C)C | 19.8% |
| COc1cc(C)nc(N(C)S(=O)(=O)c2ccccc2Cl)n1 | 7.72% |
| O=C(c1ccc(-n2cccc2)cc1)N1CCN(Cc2ccccc2)CC1 | -59.9% |
| Cc1ccc(CN2C(=O)CCC2C(=O)NCc2ccccc2Cl)cc1 (stereo not shown) | 7.62% |
| COCCNS(=O)(=O)c1ccc(C2CNC(=O)C2)cc1 (stereo not shown) | 11.3% |
| CCCCCC(=O)N1CCN(CCN=CC2=C(O)CC(c3ccco3)CC2=O)CC1 (stereo not shown) | -74.7% |
| Cn1c(=O)[nH]c(=O)c2c1nc(SCCN1CCOCC1)n2Cc1ccccc1 | -12% |
| COc1cccc(-n2c(SCC(=O)NCCc3ccccc3)nnc2-c2ccoc2C)c1 | -50.4% |
| COc1ccccc1C(=O)C1CCCN(Cc2cccc3nccnc23)C1 (stereo not shown) | -45% |
| CNC(=O)c1ccc(NC(=O)c2cc(S(=O)(=O)N3CCOCC3)ccc2N2CCCC2)cc1 | 13.5% |
| CC1CCCC(C)N1c1nnc(N)s1 (stereo not shown) | 10.6% |
| N#Cc1ccccc1S(=O)(=O)N1CCC(C(=O)NCc2ccccc2CN2CCCC2)CC1 | -45.7% |
| COc1ccc(S(=O)(=O)N2CCCC2CNC(=O)C(=O)Nc2ccc(C)cc2)cc1 (stereo not shown) | -0.606% |
| COc1ccc(NC(=O)c2cc([N+](=O)[O-])ccc2N2CCN(C)CC2)cc1 | -15.5% |

| SMILES | hERG current change (%, negative = inhibition) at 1uM |
| --- | --- |
| CCS(=O)(=O)Nc1ccc(C2=NN(C(=O)c3ccco3)C(c3cccc(F)c3)C2)cc1 (stereo not shown) | 0.693% |
| COc1ccc(-n2c(CNC(=O)COc3ccc(Cl)cc3)n[nH]c2=S)cc1 | 16.9% |
| Cc1ccccc1N1CCN(C2CCCN(C(=O)c3ccc(Cl)s3)C2)CC1 (stereo not shown) | 1.61% |
| Cn1c(SCC(=O)NC(=O)Nc2ccccc2)nnc1-c1ccncc1 | 9.09% |
| O=C1NN=COc2ccccc21 | 4.08% |
| CCCc1cc(=O)[nH]c(SCC(=O)NC)n1 | -0.511% |
| O=c1cc(NCc2ccco2)c2ccccc2o1 | 11.6% |
| CCOC(=O)C1=C(c2ccccc2)Nc2ncnn2C1c1cccc(OC)c1OC (stereo not shown) | 21.4% |
| Cc1ccc(CNC(=O)CSc2nc3c(sc4ccccc43)c(=O)n2CCCN2CCCC2)cc1 | -57.9% |
| CCOc1ccc(NC(=O)CN2CCN(S(=O)(=O)c3ccc(Cl)cc3)CC2)cc1 | 10.8% |
| COc1ccc2oc(C(=O)NCc3ccccc3CN3CCCC3)c(C)c2c1 | -27.2% |
| Cn1c(=O)c(C(=O)CN2CCN(Cc3ccc4c(c3)OCO4)CC2)c(N)n(Cc2ccccc2)c1=O | -40.4% |
| CCN(CCCNC(=O)CCn1c(=S)[nH]c2cc3c(cc2c1=O)OCO3)c1cccc(C)c1 | 11.5% |
| Cl.c1ccc(COc2ccccc2CNC23CC4CC(CC(C4)C2)C3)cc1 | -73.8% |
| CCCCNC(=O)C1C2C=CC3(CN(Cc4ccc(C)cc4)C(=O)C13)O2 (stereo not shown) | 13.1% |
| Cc1ccc(C(=O)COC(=O)CCC(=O)Nc2ccccc2Cl)cc1[N+](=O)[O-] | 8.32% |
| COc1ccccc1C(=O)Nc1ccnn1C1CCN(Cc2ccc3nonc3c2)CC1 | -61.8% |
| O=C(OCc1ccc([N+](=O)[O-])cc1)c1cc([N+](=O)[O-])ccc1N1CCOCC1 | -67.2% |
| Cc1ccccc1C(=O)Nc1ccnn1C1CCN(Cc2cnn(C)c2)CC1 | -1.26% |
| COc1cccc(C(=O)Nc2ccc(Cl)c(C(F)(F)F)c2)c1 | 8.09% |
| COc1cccc(-n2c(SCC(=O)Nc3nccs3)nnc2-c2ccoc2C)c1 | -84.6% |
| O=c1cc(CN2CCN(Cc3ccccc3)CC2)c2ccc(O)cc2o1 | -79.7% |
| O=C(CCS(=O)(=O)c1ccc2c(c1)NC(=O)CO2)NCCc1ccccc1 | 9.02% |
| Cc1c(CN(C)C)c2c(n1Cc1ccccc1)C(=O)c1ccc(Br)cc1-2.Cl | -16.4% |
| COc1ccccc1CCNC(C)CCc1ccc(O)cc1 (stereo not shown) | -10.8% |
| CCc1ccc2oc(-c3ccc(OC)cc3)cc(=[NH+]c3c(C)n(C)n(-c4ccccc4)c3=O)c2c1.F[B-](F)(F)F | -33.7% |
| COc1ccccc1Nc1nc(N)nc(CN2CCN(Cc3ccc4c(c3)OCO4)CC2)n1 | -79.8% |
